# Data taken from PubChem BioAssay (NCI).
# Compounds without any hit were thinned out: in the full panel of roughly 83,000, 20% have a hit.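 A percent growth of 40 corresponds to 60% growth inhibition; 0 means no net growth; -100 means all cells died. Active threshold: below 10.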 Activity calls are given as the source filed them.
# Test system: HL-60(TB) leukemia
# Experiment: NCI-60 one-dose screen, 48 h (100 = growth as untreated, 0 = no growth, -100 = all killed)
# Details: 10 µM unless noted
row,SMILES,growth
1,O=C(Cn1c[n+](CC(=O)c2ccc([N+](=O)[O-])cc2)c2ccccc21)Nc1cccc2cccnc12,61.9% (inactive)
2,CC(=O)N1CCN(c2ccc(OCC3CO[C@](Cn4ccnc4)(c4ccc(Cl)cc4Cl)O3)cc2)CC1 (stereo not given in full),56.5% (inactive)
3,COc1ccc(Nc2nc(N)nc3c(=O)[nH]ccc23)cc1,96.1% (inactive)
4,CCn1cc(C(=O)NN=C2CCCCCC2)c(=O)c2ccc(C)nc21,80.2% (inactive)
5,O=C(CNc1ccc(Cl)cc1)Nc1ccc(-c2nc3ccccc3s2)cc1,71% (inactive)
6,CC1Cc2ccccc2O1 (stereo not given),102% (inactive)
7,C=CC(=O)Nc1ccc(Oc2nccc(Nc3nnc(-c4ccc(C)cc4)s3)n2)cc1,41.6% (inactive)
8,CN1CCN(CCCOc2ccc3ncnc(Nc4ccc(Oc5cccc(C(F)(F)F)c5)c(Cl)c4)c3c2)CC1,-45.9% (active)
9,O=C(O)/C(Br)=C/c1c[nH]c2ccc(Br)cc12,96.9% (inactive)
10,COc1ccc(NC(=O)c2cccc(C3CCc4c(cc(OC)c(OC)c4OC)O3)c2)cc1 (stereo not given),-8.38% (active)
11,COc1ccc2cn3c4ccc(O)cc4[nH]c(=O)c3c2c1,-7.42% (active)
12,COc1cc2c(cc1OCCCOc1cc3c(cc1OC)C(=O)N1CC(F)(F)C[C@H]1C=N3)N=C[C@@H]1CC(F)(F)CN1C2=O,-12.2% (active)
13,CO[C@H](C(=O)[C@@H](O)[C@@H](C)O)[C@@H]1Cc2cc3cc(O[C@H]4C[C@@H](O[C@H]5C[C@@H](O)[C@H](O)C(C)O5)[C@H](O)C(C)(O)O4)cc(O)c3c(O)c2C(=O)[C@H]1O[C@H]1C[C@@H](O[C@H]2C[C@@H](O[C@H]3C[C@@H](OC)[C@H](O)C(C)O3)[C@@H](O)C(C)O2)[C@H](O)C(C)O1 (stereo not given in full),71% (inactive)
14,O=C1c2ccccc2CCc2ccccc21,90% (inactive)
15,O=C(/C=C/c1cccs1)Nc1ncc(Cc2ccccc2F)s1,-40.2% (active)
16,NC(N)=NC(N)=Nc1cc2ccccc2c2ccccc12,28.8% (inactive)
17,CSc1cccc([N+](=O)[O-])c1,91.7% (inactive)
18,C=CCOC1=CC(=O)c2ccccc2C1=O,41.6% (inactive)
19,Oc1ccc(N=Cc2ccccc2O)cc1,63.3% (inactive)
20,Nc1ccccc1-c1ccn[nH]1,95.6% (inactive)

row,SMILES,growth
1,O=C(CCN1C(=O)c2ccccc2C1=O)Nc1ccc(Cl)cc1,105% (inactive)
2,Cc1cc(N(CCCNc2ccnc3cc(Cl)ccc23)Cc2ccccn2)nc(N2CCCC2)n1,65.8% (inactive)
3,CC(C)C/C(=N\NC(=O)c1ccncc1)c1cc(Cl)ccc1O,-32.3% (active)
4,O=C(NCCOCCOCCOCCNC(=O)c1cc2c(o1)C(=O)c1ccccc1C2=O)NC12CC3CC(CC(C3)C1)C2,1.17% (active)
5,CCN(CCCCCCN1CC(=O)N(CCCCCCN(CC)Cc2ccccc2OC)CC1=O)Cc1ccccc1OC,60.6% (inactive)
6,O=C1C2=C(Nc3cc([N+](=O)[O-])ccc3N2)OC1c1c2ccccc2cc2ccccc12 (stereo not given),14.2% (inactive)
7,O=C1Nc2c(C(=O)O)cccc2/C1=N/c1n[nH]c(=S)s1,79.7% (inactive)
8,CCCCc1oc2ccccc2c1C(=O)c1cc(I)c(OCCN(CC)CC)c(I)c1,-62.9% (active)
9,O=C(O)c1cccc([N+](=O)[O-])c1O,78.2% (inactive)
10,O=C(CCCC(=O)Nc1ccc(-n2nnc3cc(Cl)c(Cl)cc32)cc1)Nc1ccc(-n2nnc3cc(Cl)c(Cl)cc32)cc1,75.9% (inactive)
11,Cc1c(C(=O)O)c(=O)n(-c2ccccc2)n1C,109% (inactive)
12,CN([N-]C(=O)CC(=O)[N-]N(C)C(=S)c1ccccc1)C(=S)c1ccccc1.[Cu+2],-15.6% (active)
13,NC(=N\N=C/c1ccc(O)cc1)/C(N)=N\N=C/c1ccc(O)cc1,25.9% (inactive)
14,CCN(CC)CCCCCCCCNc1c2ccc(Cl)cc2nc2ccc(OC)cc12,-53.2% (active)
15,CCc1nc(C)cn1C(=O)OCc1nc2nc(Cl)nc(N3CCOCC3)c2[nH]1,-23.1% (active)
16,COc1ccc(NC(=S)N/N=C/c2ccccc2SSCCC(=O)OC[C@H]2O[C@H](O)[C@H](O)[C@@H](O)[C@@H]2O)cc1,75.1% (inactive)
17,CN(C)CCC(=O)c1ccc([N+](=O)[O-])cc1,114% (inactive)
18,CCCCC[C@H]1C/C=C2/C(=O)C(Cl)=C[C@@H]2C/C=C\CCCC(=O)O1,-9.03% (active)
19,CCOC(=O)c1cc(/C=C/c2cccc(Cl)c2)on1,74.9% (inactive)
20,CC(C)N=C(N)/N=C(\N)Nc1ccc2ccc3ccccc3c2c1,-47.8% (active)
